Hit rate of the full screen: of about 290,000 compounds, about 3,000 (1%) were called active. What follows is part of a selection rich in actives, with near analogues and random picks from the rest. Unmarked numbers belong to inactive results. Rule as the data show it: active = inhibition mostly above about 36% (no sharp cut-off); inactive = mostly below about 34%.
Assay: inhibition of NOD1-driven NF-kB reporter – cell-based, luminescence, uHTS, primary screen (AID 1578);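 also: HEK-293T reporter cells stimulated with the NOD1 agonist gamma-tri-DAP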
Conditions: NOD1-driven NF-kB luciferase reporter cells, at 4 µM, hits give high values

SMILES | inhibition
CC(C)(C)C1=NN(c2ccc([N+](=O)[O-])cc2)C(c2ccccc2)C1 (stereo not drawn) | -37.3%
CN(C(=O)COc1ccccc1C(=O)NCCc1ccccc1)c1ccccc1 | -33.9%
CCOC(=O)C1(CC)NC(c2ccc(OC)c(OC)c2)C2C(=O)N(c3cccc(C(C)=O)c3)C(=O)C21 (stereo not drawn) | -2.3%
O=S(=O)(NCCN1CCOCC1)c1ccc(-c2ccc(S(=O)(=O)NCCN3CCOCC3)cc2)cc1 | -11.2%
Cc1ccc2c(Cl)c(C(=O)Nc3cccnc3)sc2c1 | 87.9% (active)
CC1(C)CC(=O)C=C(Nc2cc(-c3ccccc3)[nH]n2)C1 | -25.9%
COc1ccc2[nH]c(=O)c(CNc3ccccc3C)cc2c1 | -10.6%
Cc1cc(C)cc(NC(=O)C2CCN(S(=O)(=O)c3ccc4c(c3)NC(=O)C(C)S4)CC2)c1 (stereo not drawn) | -10.4%
Cc1cnc(NC(=O)c2c(-c3ccccc3)noc2C)s1 | 2.4%
COc1ccc(CCC(=O)NC(C)C)cc1 | -11.1%
CCOC(=O)Cc1csc(NC(=O)CSc2ncnc3c2cnn3-c2ccccc2Cl)n1 | -4.7%
O=C(CNC(=O)c1ccco1)NCCCc1ccccc1 | 17.4%
CN(Cc1ccccc1F)c1ncnc2sccc12 | -28.7%
CCOC(=O)C1=C(c2ccccc2)ON(C)C1c1ccccc1 (stereo not drawn) | -0.8%
O=C(CCN1C(=O)C2CC=C(Cl)CC2C1=O)NC1CCCCC1 (stereo not drawn) | -1.2%
CC(C)(C)c1ccc(-c2cn(-c3ccc(Br)cc3)c3[n+]2CCCS3)cc1 | 57.2% (active)
Cc1ccc(-n2c(-c3ccncc3)n[nH]c2=S)cc1C | -5.7%
O=C(c1ccc(Cl)c(S(=O)(=O)N2CCCC2)c1)N1CCN(c2ccc(F)cc2)CC1 | 0.4%
Cc1ccc(Cn2c(S(=O)(=O)O)nc3ccccc32)cc1 | -25.7%
COc1ccc(NC(=O)c2ccccc2NC(=O)NC2CCCCC2)cc1 | -14.5%
O=C(NCCCN1CCCC1)[C@H](CSCc1ccccc1)N1Cc2ccccc2C1=O | -6.7%

SMILES | inhibition
C/C(=N\NC(=O)c1ccccn1)c1ccc(C(=O)O)s1 | 6.8%
Fc1cccc(Cl)c1CNC(c1ccccc1)c1ccccc1 | 9.2%
Cc1nc(N2CCN(c3ccccn3)CC2)c2c(C)c(C(=O)Nc3ccc(F)cc3F)sc2n1 | 12.3%
O=c1c2cc(NC(=S)N3CCCCC3)ccc2nc2n1CCCCC2 | -32.7%
COC(=O)c1ccccc1NC(=O)CSc1n[nH]c(-c2ccco2)n1 | -8.4%
CCOc1cccc(CNc2ccc(O)cc2)c1OCc1ccccc1Cl | 39.2% (active)
Cc1cc(NS(=O)(=O)c2ccc(NC(=O)C(C)Oc3ccc(Cl)cc3)cc2)no1 (stereo not drawn) | 6.9%
COc1cc(OC)cc(C(=O)NNC(=S)NC2CC2)c1 | -35.8%
O=S(=O)(/N=C(\Sc1ccc(Cl)cc1)c1ccccc1)c1ccccc1 | 3.3%
CCOc1ccc(C(=O)Nc2nnc(S(=O)(=O)Nc3ccccc3C)s2)cc1 | -17.1%
O=C1c2ccccc2-c2c1cccc2C(=O)N1CCCCCC1 | 0.4%
Cn1c(=O)n(C)c2cc(NC(=O)c3ccccc3NS(C)(=O)=O)ccc21 | 44.4%
Cc1ccc(O)c(Nc2ncnc3ccc([N+](=O)[O-])cc23)c1 | 28.1%
CC(C)Nc1nc(Cl)nc(N(C#N)CN2C(=O)c3ccccc3S2(=O)=O)n1 | -4.8%
CC(=O)c1c(O)ccc2c(-c3ccccc3)cc(=O)oc12 | 13.4%
Cc1nc([N+](=O)[O-])cn1CC(O)c1ccc(-c2ccccc2)cc1 (stereo not drawn) | -8.6%
CN(C)C=NC(=O)c1cc(C(=O)c2ccc(Cl)cc2)c[nH]1 | 38.4%
Cc1cc(-n2c(C)cc(C(=O)CCl)c2C)no1 | 46.4% (active)
CCCCCCN1C2=NCCN2c2ccccc21 | -24.5%
Cc1cc(C)n(C(=O)/C(C#N)=N/Nc2cc(Cl)cc(Cl)c2)n1 | 40.4% (active)
C/C(=N\NC(=O)c1cccc2ccccc12)c1cccs1 | -68.3%

SMILES | inhibition
O=C(N/N=C/c1ccccc1Br)C1CC1 | -25.3%
Cc1cc(C)cc(NC2=C(N)C(=O)c3ccccc3C2=O)c1 | -4.5%
Cc1cc(Cl)c(S(=O)(=O)N2CCCC2)cc1OCC(=O)NC1CCCCC1 | 28.5%
COc1ccc(-c2csc3ncnc(Nc4ccc(O)cc4)c23)cc1 | 15.8%
CC(=O)Nc1ccc(N=Cc2c(O)ccc3ccccc23)cc1 | -20%
Cc1ccc(S(=O)(=O)c2c(C)cc(C)[nH]c2=O)cc1 | -7.8%
CCOc1ccccc1NC(=S)NC(=O)C1CCCCC1 | -8%
CCOc1ccc2nc(SCC(=O)NC(=O)C(C)C)sc2c1 | -13.9%
O=C(/C=C/c1ccccc1)Nc1ncn[nH]1 | 59.8% (active)
O=C(CSc1ncnc2c1oc1ccccc12)NCc1ccc(F)cc1 | 19.3%
C=CCOC(=O)c1sc(NC(=O)c2ccc(OC)cc2)nc1C | -27.6%
COc1ccc(C(=O)NC(CC(=O)O)c2cc([N+](=O)[O-])ccc2Cl)c(SC)c1 (stereo not drawn) | -14.4%
O=C1CC(c2ccc(F)cc2)c2cc3c(cc2N1)CCC3 (stereo not drawn) | 28.6%
O=C(CCl)Nc1ccc(N=Nc2ccccc2)cc1 | 107% (active)
CCN(CC)C(=O)CSc1nc(O)cc(=O)n1-c1ccccc1OC | -12.3%
COc1ccc(C(=O)/C=C/Sc2nc3ccccc3o2)cc1 | 38.4% (active)
COC(=O)N/N=C/c1c(C)c(C(=O)c2ccc(F)cc2)n2ccccc12 | -3.4%
CCOc1ccc(NC(=O)C2CC(=O)N(C)C(=Nc3ccc4c(c3)OCO4)S2)cc1 (stereo not drawn) | -34.5%
Cc1ccc(S(=O)(=O)Nc2ccccc2C(N)=O)cc1 | -11.8%
O=C(CNC(=O)c1ccc2c(c1)OCO2)N/N=C/c1cccc([N+](=O)[O-])c1 | -59.4%
COCCCNc1ncnc2c1[nH]c1ccccc12 | -16.9%

Reference: PubChem BioAssay AID1578 (Sanford-Burnham Center for Chemical Genomics, 2009)
